PubChem BioAssay (NCI)
Compounds without any hit were thinned out: in the full panel of roughly 79,000, 15% have a hit. Activity calls are given as the source filed them. Cut-off read from the data, not from the text of the source: active = growth inhibition above about 70%; inactive = the rest.

Columns and labels:
[1] = NCI Yeast Anticancer Drug Screen. Data for the rad52 strain (AID 147);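 note: 0% = growth of vehicle-treated control cultures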; details: S. cerevisiae rad52 mutant growth inhibition, stronger effect = higher value
Outline: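 Inhibition of yeast growth, referenced to vehicle controls, was the measured output for a strain with defective DNA damage repair.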

[2] = NCI Yeast Anticancer Drug Screen. Data for the wt1 strain (AID 149);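 note: 0% = growth of vehicle-treated wt1 cultures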; details: S. cerevisiae wt1 strain (SPY 50644) growth inhibition, stronger effect = higher value
Outline: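 wt1 strain grown with compound or vehicle; inhibition taken from the growth difference.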

[3] = NCI Yeast Anticancer Drug Screen. Data for the rad50EPP+ strain (AID 151);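 note: 0% = growth of vehicle-treated control cultures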; details: S. cerevisiae rad50 mutant strain, stronger effect = higher value
Outline: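 Genetically defined yeast (rad50EPP+, DNA damage repair alteration) is grown with compound, and inhibition of growth is expressed relative to vehicle-treated controls.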

[4] = NCI Yeast Anticancer Drug Screen. Data for the mgt1 strain (AID 153); details: S. cerevisiae mgt1 mutant growth inhibition, stronger effect = higher value
Outline: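 In the mgt1 strain, test compounds were added and growth inhibition was determined relative to vehicle-treated controls.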

[5] = NCI Yeast Anticancer Drug Screen. Data for the rad50 strain (AID 155);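 note: 0% = growth of vehicle-only cultures of the same strain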; details: S. cerevisiae rad50 strain growth inhibition, stronger effect = higher value
Outline: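 DNA repair mutant yeast, compound exposure, growth read-out; inhibition is taken relative to vehicle.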

[6] = NCI Yeast Anticancer Drug Screen. Data for the mec2-1 strain (AID 157); details: S. cerevisiae mec2-1 strain, stronger effect = higher value
Outline: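 Each compound was tested on mec2-1 yeast, a strain altered in DNA damage repair or cell cycle control. Growth inhibition is reported relative to vehicle.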

[7] = NCI Yeast Anticancer Drug Screen. Data for the rad14 strain (AID 159);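 note: 0% = growth of vehicle-treated control cultures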; details: S. cerevisiae rad14 strain growth inhibition, stronger effect = higher value
Outline: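 DNA repair-defective yeast, compound-exposed; % growth inhibition derived by comparison with vehicle-treated controls.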

[8] = NCI Yeast Anticancer Drug Screen. Data for the sgs1 mgt1 strain (AID 161);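 note: 0% = growth of cultures given vehicle only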; details: S. cerevisiae sgs1 mgt1 strain, stronger effect = higher value
Outline: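 Test agents were incubated with a DNA-repair-mutant yeast strain. Growth was then read and compared against vehicle-treated controls.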

[9] = NCI Yeast Anticancer Drug Screen. Data for the CLN2oe strain (AID 163);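 note: 0% = growth of vehicle-only control cultures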; details: S. cerevisiae CLN2oe strain, stronger effect = higher value
Outline: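 First, the altered yeast strain was treated with each compound; second, its growth was measured; finally, inhibition was derived by comparison with vehicle controls.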

[10] = NCI Yeast Anticancer Drug Screen. Data for the cln2 rad14 strain (AID 165);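 note: 0% = growth equal to vehicle treated cultures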; details: S. cerevisiae cln2 rad14 strain, stronger effect = higher value
Outline: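 Test compounds were added to cln2 rad14 yeast cultures; inhibition of growth was then determined by comparison with vehicle treatment.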

[11] = NCI Yeast Anticancer Drug Screen. Data for the bub3 strain (AID 167); details: S. cerevisiae bub3 mutant strain, stronger effect = higher value
Outline: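 In this screen, a yeast mutant lacking normal mitotic checkpoint function is challenged with compound. Relative growth versus vehicle gives the inhibition value.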

[12] = NCI Yeast Anticancer Drug Screen. Data for the wt2 strain (AID 169);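 note: 0% = growth of vehicle-treated yeast cultures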; details: S. cerevisiae wt2 strain growth inhibition, stronger effect = higher value
Outline: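 The panel's yeast strains carry defined changes in DNA repair or cell cycle genes. Each strain is grown with compound, and growth loss is scored relative to vehicle.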

[13] = NCI Yeast Anticancer Drug Screen. Data for the sgs1 strain (AID 173);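 note: 0% = growth of vehicle-only control cultures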; details: S. cerevisiae sgs1 mutant, stronger effect = higher value
Outline: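 Vehicle-treated cultures served as reference for growth inhibition of a yeast strain altered in DNA damage repair or cell cycle control after compound exposure.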

[14] = NCI Yeast Anticancer Drug Screen. Data for the mlh1 rad18 strain (AID 175); details: S. cerevisiae mlh1 rad18 strain growth inhibition, stronger effect = higher value
Outline: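 Inhibition values reflect reduced growth of mutant yeast versus vehicle-treated controls following compound exposure; the mutations affect DNA damage repair.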

[15] = NCI Yeast Anticancer Drug Screen. Data for the rad18 strain (AID 177); details: S. cerevisiae rad18 mutant growth inhibition, stronger effect = higher value
Outline: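 Steps: expose repair-mutant yeast to compound; measure growth; express as inhibition relative to vehicle control.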

[16] = NCI Yeast Anticancer Drug Screen. Data for the mlh1 strain (AID 171);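 note: 0% = growth of vehicle-treated control cultures of the same strain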; details: S. cerevisiae mlh1 strain growth inhibition, stronger effect = higher value
Outline: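 Inhibition values reflect reduced yeast growth in the presence of compound, referenced to vehicle controls, using a strain chosen for its alteration in DNA repair or cell cycle control.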

[17] = at 5.0 µM (retest, dose inferred, filed as 0.5)
[18] = at 50.0 µM (retest, dose inferred, filed as 5.0)

Measured: growth inhibition

CN(C)Cc1cc(N=Nc2ccc(Cl)cc2)ccc1OC(=O)c1ccccc1
inactive: [1]; at 1.2 µM 1% | [1]; at 3.7 µM 3% | [1]; at 11.0 µM 1% | [1]; at 33.0 µM 7% | [1]; at 100.0 µM 17% | [2]; at 1.2 µM 1% | [2]; at 3.7 µM 1% | [2]; at 11.0 µM 3% | [2]; at 33.0 µM 3% | [2]; at 100.0 µM -1% | [3]; at 1.2 µM 4% | [3]; at 3.7 µM 7% | [3]; at 11.0 µM 20% | [3]; at 33.0 µM 22% | [3]; at 100.0 µM 41% | [4]; at 1.2 µM 0% | [4]; at 3.7 µM 1% | [4]; at 11.0 µM 5% | [4]; at 33.0 µM 48% | [5]; at 1.2 µM 1% | [5]; at 3.7 µM 1% | [5]; [17] -10% | [5]; at 11.0 µM 1% | [5]; at 33.0 µM 5% | [5]; [18] 10% | [5]; at 100.0 µM 11% | [6]; at 1.2 µM -3% | [6]; at 3.7 µM 3% | [6]; [17] -2% | [6]; at 11.0 µM -2% | [6]; at 33.0 µM 3% | [6]; [18] 47% | [6]; at 100.0 µM 42% | [7]; at 1.2 µM -1% | [7]; at 3.7 µM -2% | [7]; at 11.0 µM 1% | [7]; at 33.0 µM 14% | [7]; at 100.0 µM 51% | [8]; [17] 38% | [8]; [18] 48% | [9]; at 1.2 µM 3% | [9]; at 3.7 µM -1% | [9]; at 11.0 µM 1% | [9]; at 33.0 µM 0% | [9]; at 100.0 µM 5% | [10]; [17] -20% | [10]; [18] 51% | [11]; at 1.2 µM -2% | [11]; at 3.7 µM -2% | [11]; [17] -15% | [11]; at 11.0 µM -4% | [11]; at 33.0 µM 5% | [11]; [18] 54% | [11]; at 100.0 µM 23% | [12]; at 1.2 µM 1% | [12]; at 3.7 µM 2% | [12]; at 11.0 µM 6% | [12]; at 33.0 µM 21% | [12]; at 100.0 µM 52% | [13]; at 1.2 µM 0% | [13]; at 3.7 µM 5% | [13]; at 11.0 µM 9% | [13]; at 33.0 µM 42% | [14]; [17] -9% | [14]; [18] 61% | [15]; at 1.2 µM 1% | [15]; at 3.7 µM 1% | [15]; at 11.0 µM -16% | [15]; at 33.0 µM 17% | [15]; at 100.0 µM 58%
active: [4]; at 100.0 µM 82% | [5]; at 50.0 µM 90.3% | [6]; at 50.0 µM 97.2% | [8]; at 50.0 µM 98.3% | [10]; at 50.0 µM 97% | [11]; at 50.0 µM 98.5% | [13]; at 100.0 µM 74% | [14]; at 50.0 µM 98.5%

CCN(CC)Cc1cc(Nc2c3ccccc3nc3c2[nH]c2ccccc23)cc(CN(CC)CC)c1O
inactive: [1]; at 1.2 µM 32% | [1]; at 3.7 µM 21% | [1]; at 11.0 µM 12% | [1]; at 33.0 µM 7% | [1]; at 100.0 µM 18% | [2]; at 1.2 µM 1% | [2]; at 3.7 µM 2% | [2]; at 11.0 µM -1% | [2]; at 33.0 µM 0% | [2]; at 100.0 µM 3% | [3]; at 1.2 µM 3% | [3]; at 3.7 µM 1% | [3]; at 11.0 µM 3% | [3]; at 33.0 µM 2% | [3]; at 100.0 µM 13% | [4]; at 1.2 µM -3% | [4]; at 3.7 µM -3% | [4]; at 11.0 µM -3% | [4]; at 33.0 µM -16% | [4]; at 100.0 µM 1% | [5]; at 1.2 µM 25% | [5]; at 3.7 µM 7% | [5]; [17] -3% | [5]; at 11.0 µM -4% | [5]; at 33.0 µM 10% | [5]; [18] 10% | [5]; at 50.0 µM 17.8% | [5]; at 100.0 µM 23% | [6]; at 1.2 µM 2% | [6]; at 3.7 µM 1% | [6]; [17] -2% | [6]; at 11.0 µM -1% | [6]; at 33.0 µM 2% | [6]; [18] 15% | [6]; at 50.0 µM 21.3% | [6]; at 100.0 µM 5% | [7]; at 1.2 µM -1% | [7]; at 3.7 µM -3% | [7]; at 11.0 µM -1% | [7]; at 33.0 µM 2% | [7]; at 100.0 µM 8% | [8]; [17] -5% | [8]; [18] 1% | [8]; at 50.0 µM -10.1% | [9]; at 1.2 µM -5% | [9]; at 3.7 µM -3% | [9]; at 11.0 µM 1% | [9]; at 33.0 µM 3% | [9]; at 100.0 µM 7% | [10]; [17] 48% | [10]; [18] 61% | [10]; at 50.0 µM 66% | [11]; at 1.2 µM -2% | [11]; at 3.7 µM -4% | [11]; [17] 16% | [11]; at 11.0 µM -3% | [11]; at 33.0 µM -3% | [11]; [18] 38% | [11]; at 50.0 µM -10.2% | [11]; at 100.0 µM 0% | [16]; at 1.2 µM 1% | [16]; at 3.7 µM 2% | [16]; at 11.0 µM 1% | [16]; at 33.0 µM 1% | [16]; at 100.0 µM 7% | [13]; at 1.2 µM 6% | [13]; at 3.7 µM 3% | [13]; at 11.0 µM -2% | [13]; at 33.0 µM -2% | [13]; at 100.0 µM 0% | [14]; [17] 13% | [14]; [18] 16% | [14]; at 50.0 µM -11.6% | [15]; at 1.2 µM 16% | [15]; at 3.7 µM 9% | [15]; at 11.0 µM -2% | [15]; at 33.0 µM -11% | [15]; at 100.0 µM -7%
